Test results published in PubChem BioAssay.
Active and inactive are the calls of the source.

Experiments:
[1] = system: Plasmodium falciparum Sir2 (PF13_0152, Sir2A); experiment: Plasmodium falciparum Sir2A binding compounds – biochemical, small-molecule microarray, 635 nm fluorescence, primary screen (AID 1098); details: fluorescence 635 nm, higher = more signal;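 also: score merges spot fluorescence intensity with its signal-to-noise ratio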
[2] = probe aDKK1 binding to arrayed compounds – biochemical, biotinylated probe, 635/667 nm fluorescence, primary screen (AID 1099); details: small-molecule microarray, higher = more signal;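 also: score merges 667nm spot fluorescence with signal to noise across triplicate slides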
[3] = probe aCHRDL2 binding to arrayed compounds – biochemical, biotinylated probe, 635/667 nm fluorescence, primary screen (AID 1100); details: small-molecule microarray, higher = more signal
[4] = change in splice reporter luminescence, either direction, cell-based, HEK293, spliceosome inhibition project, primary screen (AID 1101); details: HEK293 splicing luciferase reporter, 24 h, higher = more signal, called active from +8 up or from −8 down;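 also: HEK293 cells carrying a splicing-competent luciferase reporter gene; test concentration not given here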
[5] = target: Fibroblast growth factor 10 (Homo sapiens) (UniProt O15520); experiment: compounds binding fibroblast growth factor 10 – biochemical, small-molecule microarray, 635 nm fluorescence, primary screen (AID 1102); details: FGF10 binding, fluorescence 635 nm, higher = more signal
Sequence of Fibroblast growth factor 10 (Homo sapiens) (O15520 whole entry, looked up): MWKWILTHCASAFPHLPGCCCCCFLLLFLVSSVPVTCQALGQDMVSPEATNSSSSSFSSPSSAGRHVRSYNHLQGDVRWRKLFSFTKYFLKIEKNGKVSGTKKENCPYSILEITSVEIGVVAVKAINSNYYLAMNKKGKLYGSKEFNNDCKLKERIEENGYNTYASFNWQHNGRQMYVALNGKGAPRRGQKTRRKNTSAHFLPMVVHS

[6] = system: glycogen synthase kinase-3 (GSK3A per assay name; protocol says GSK3B); experiment: compounds binding glycogen synthase kinase-3 – biochemical, small-molecule microarray, 635 nm fluorescence, GSK3A, primary screen (AID 1103); details: fluorescence 635 nm, higher = more signal; also: the record names both GSK3A and GSK3B
[7] = target: Epidermal growth factor receptor (Homo sapiens) (UniProt P00533); experiment: compounds binding epidermal growth factor receptor – biochemical, small-molecule microarray, 635 nm fluorescence, primary screen (AID 1104); details: EGFR binding, higher = more signal;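 also: score merges 667 nm emission intensity with spot signal to noise over triplicate slides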
Sequence of Epidermal growth factor receptor (Homo sapiens) (P00533 whole entry, looked up): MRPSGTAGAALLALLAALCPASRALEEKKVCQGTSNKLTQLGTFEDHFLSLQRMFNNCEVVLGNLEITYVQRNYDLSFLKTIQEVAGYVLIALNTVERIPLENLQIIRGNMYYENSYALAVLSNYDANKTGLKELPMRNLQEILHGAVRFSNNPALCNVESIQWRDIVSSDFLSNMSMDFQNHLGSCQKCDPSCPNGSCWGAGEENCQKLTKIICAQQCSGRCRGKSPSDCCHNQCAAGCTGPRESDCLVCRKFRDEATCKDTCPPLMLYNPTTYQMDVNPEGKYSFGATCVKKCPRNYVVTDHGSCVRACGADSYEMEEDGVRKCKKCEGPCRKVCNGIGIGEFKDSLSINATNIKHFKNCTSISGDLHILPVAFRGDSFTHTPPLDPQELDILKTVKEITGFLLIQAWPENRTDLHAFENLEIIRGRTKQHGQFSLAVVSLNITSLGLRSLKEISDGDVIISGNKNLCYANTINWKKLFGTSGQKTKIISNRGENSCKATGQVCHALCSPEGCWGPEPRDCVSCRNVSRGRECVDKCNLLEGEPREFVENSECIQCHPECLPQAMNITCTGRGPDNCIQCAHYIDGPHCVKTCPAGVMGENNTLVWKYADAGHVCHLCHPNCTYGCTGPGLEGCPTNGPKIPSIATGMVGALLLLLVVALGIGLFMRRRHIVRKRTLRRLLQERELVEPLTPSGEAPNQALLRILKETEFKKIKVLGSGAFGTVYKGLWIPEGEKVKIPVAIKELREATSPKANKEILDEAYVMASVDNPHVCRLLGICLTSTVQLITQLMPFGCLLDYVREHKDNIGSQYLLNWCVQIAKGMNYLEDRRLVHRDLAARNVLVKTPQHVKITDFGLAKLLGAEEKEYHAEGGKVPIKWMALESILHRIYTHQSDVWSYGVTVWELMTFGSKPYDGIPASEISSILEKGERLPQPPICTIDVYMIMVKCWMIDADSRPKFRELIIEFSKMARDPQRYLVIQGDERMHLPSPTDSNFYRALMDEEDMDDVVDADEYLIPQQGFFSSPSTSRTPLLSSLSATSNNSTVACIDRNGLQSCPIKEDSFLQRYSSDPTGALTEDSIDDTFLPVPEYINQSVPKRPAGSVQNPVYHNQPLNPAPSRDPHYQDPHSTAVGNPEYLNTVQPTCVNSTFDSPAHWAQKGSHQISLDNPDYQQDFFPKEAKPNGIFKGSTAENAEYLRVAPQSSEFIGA

[8] = target: Follistatin-related protein 3 (Homo sapiens) (UniProt O95633); experiment: compounds binding follistatin-related protein 3 – biochemical, small-molecule microarray, 635 nm fluorescence, primary screen (AID 1105); details: FSTL3 binding, higher = more signal;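 also: score merges emission near 667 nm and signal to noise per printed spot across three slides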
Sequence of Follistatin-related protein 3 (Homo sapiens) (O95633 whole entry, looked up): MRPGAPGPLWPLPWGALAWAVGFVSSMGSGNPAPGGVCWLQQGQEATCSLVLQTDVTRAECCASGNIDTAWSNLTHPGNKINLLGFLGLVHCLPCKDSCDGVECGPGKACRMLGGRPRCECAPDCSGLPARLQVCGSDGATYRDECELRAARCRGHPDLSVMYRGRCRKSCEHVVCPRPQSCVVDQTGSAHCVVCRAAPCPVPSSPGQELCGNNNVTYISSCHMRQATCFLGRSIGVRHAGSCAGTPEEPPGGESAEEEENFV

[9] = target: Dickkopf-related protein 1 (Homo sapiens) (UniProt O94907); experiment: small molecules binding DKK1 protein – biochemical, small-molecule microarray, 635 nm fluorescence scan, primary screen (AID 1106); details: higher = more signal;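 also: score merges emission near 667 nm with signal to noise over three replicate slides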
Sequence of Dickkopf-related protein 1 (Homo sapiens) (O94907 whole entry, looked up): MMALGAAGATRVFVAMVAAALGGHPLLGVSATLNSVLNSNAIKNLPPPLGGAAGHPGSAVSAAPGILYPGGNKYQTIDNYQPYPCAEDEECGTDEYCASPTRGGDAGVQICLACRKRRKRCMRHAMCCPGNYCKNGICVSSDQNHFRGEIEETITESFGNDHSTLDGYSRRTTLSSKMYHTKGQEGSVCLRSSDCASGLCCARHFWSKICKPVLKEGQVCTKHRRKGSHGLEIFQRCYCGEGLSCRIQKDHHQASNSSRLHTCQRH

[10] = system: Inhibin beta A chain (activin A); experiment: small molecules binding activin A – biochemical, small-molecule microarray, 635 nm fluorescence scan, primary screen (AID 1107); details: INHBA, higher = more signal;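 also: mouse activin A protein probed at 4.33 µg/mL on printed slides; score merges bound-protein fluorescence near 667 nm with spot signal-to-noise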
[11] = system: Human papillomavirus type 1a protein E7 (residues 44-93); experiment: small molecules binding HPV E7 44-93 – biochemical, small-molecule microarray, residues 44-93, 635 nm fluorescence, primary screen (AID 1108); details: fluorescence 635 nm, higher = more signal;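 also: E7 fragment applied at 1 µg/mL in TBST for 1 h at 4 C; score combines spot fluorescence with its signal to noise ratio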
[12] = hepatitis C replication reporter changes, two-sided – Huh7 cells, luciferase reporter, HCV replication inhibitor project, primary screen (AID 1109); details: Huh7 HCV replicon luciferase reporter, 48 h; higher = more signal;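 also: huh7 hepatoma cells harbouring a luciferase neomycin HCV replicon reporter; luciferase luminescence as measure of HCV replicon replication; test concentration not given here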
[13] = target: Left-right determination factor 2 (Homo sapiens) (UniProt O00292); experiment: small molecules binding LEFTY2 protein – biochemical, small-molecule microarray, 635 nm fluorescence scan, primary screen (AID 1110); details: higher = more signal
Sequence of Left-right determination factor 2 (Homo sapiens) (O00292 whole entry, looked up): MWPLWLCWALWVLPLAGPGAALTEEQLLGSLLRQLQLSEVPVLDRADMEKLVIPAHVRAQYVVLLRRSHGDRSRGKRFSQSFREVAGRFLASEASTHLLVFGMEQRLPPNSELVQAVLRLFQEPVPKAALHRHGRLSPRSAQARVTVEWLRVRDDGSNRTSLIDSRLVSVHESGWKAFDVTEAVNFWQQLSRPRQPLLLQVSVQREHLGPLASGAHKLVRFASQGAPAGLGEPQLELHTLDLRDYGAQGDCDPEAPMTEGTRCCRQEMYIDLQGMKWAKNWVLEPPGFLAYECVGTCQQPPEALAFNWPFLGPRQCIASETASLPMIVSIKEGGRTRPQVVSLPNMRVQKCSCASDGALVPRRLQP

[14] = target: Calmodulin-1 (Homo sapiens) (UniProt P0DP23); experiment: small molecules binding calmodulin-1 with EGTA – biochemical, small-molecule microarray, Cy5-labelled CALM1, profiling panel (AID 1111); details: Cy5-CALM1 binding fluorescence, higher = more signal;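 also: labelled calmodulin applied in Tris saline Tween buffer holding calcium plus EGTA and DTT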
[15] = target: Calmodulin-1 (Homo sapiens) (UniProt P0DP23); experiment: small molecules binding Ca-loaded calmodulin-1 – biochemical, small-molecule microarray, Cy5-labelled CALM1, plus calcium, artefact control for SMM control-protein annotation, profiling panel (AID 1112); details: Cy5-CALM1 binding fluorescence, higher = more signal;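 also: score merges spot fluorescence with signal to noise from triplicate slides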
[16] = probe aWnt5a binding to arrayed compounds – biochemical, biotinylated probe, 635/667 nm fluorescence, primary screen (AID 1113); details: small-molecule microarray, higher = more signal;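 also: score merges 667 nm fluorescence intensity with signal-to-noise per printed feature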
[17] = probe aShh binding to arrayed compounds – biochemical, biotinylated probe, 635/667 nm fluorescence, primary screen (AID 1114); details: small-molecule microarray, higher = more signal;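 also: probe is biotin-labelled aShh protein from a stem cell growth factor screen; measures binding of labelled protein to compounds printed on the slide; score merges feature fluorescence at 667 nm with signal-to-noise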
[18] = probe aNog binding to arrayed compounds – biochemical, biotinylated probe, 635/667 nm fluorescence, primary screen (AID 1115); details: small-molecule microarray, higher = more signal;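 also: probe is biotinylated aNog protein used at 0.15 µg/mL for 1 h at 4 C; z-score combines 667 nm fluorescence of each spot with its signal to noise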
[19] = target: Torsin-1A-interacting protein 1 (Homo sapiens) (UniProt Q5JTV8); experiment: compound microarray binding of lysate hLAP1 – cell lysate, small-molecule microarray, COS7 lysate, 635/667 nm fluorescence, primary screen (AID 1116); details: 635 nm fluorescence, higher = more signal
Sequence of Torsin-1A-interacting protein 1 (Homo sapiens) (Q5JTV8 whole entry, looked up): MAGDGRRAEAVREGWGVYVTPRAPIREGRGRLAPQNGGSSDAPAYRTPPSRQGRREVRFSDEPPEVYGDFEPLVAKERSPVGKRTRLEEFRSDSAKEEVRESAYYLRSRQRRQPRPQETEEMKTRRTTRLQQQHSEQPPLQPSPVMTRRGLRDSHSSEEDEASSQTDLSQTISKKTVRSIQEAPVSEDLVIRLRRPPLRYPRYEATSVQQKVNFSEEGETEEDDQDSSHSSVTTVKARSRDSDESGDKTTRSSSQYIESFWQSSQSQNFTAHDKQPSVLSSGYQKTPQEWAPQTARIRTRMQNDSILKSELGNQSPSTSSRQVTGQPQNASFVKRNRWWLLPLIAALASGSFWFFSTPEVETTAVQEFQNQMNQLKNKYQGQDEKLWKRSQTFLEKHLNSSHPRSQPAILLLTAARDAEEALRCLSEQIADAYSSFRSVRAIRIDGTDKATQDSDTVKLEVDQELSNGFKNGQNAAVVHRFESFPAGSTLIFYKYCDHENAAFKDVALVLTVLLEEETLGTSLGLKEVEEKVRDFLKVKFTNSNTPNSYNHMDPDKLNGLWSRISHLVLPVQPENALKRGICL

[20] = target: Alpha-bungarotoxin (Bungarus multicinctus) (UniProt P60615); experiment: compounds binding labelled alpha-BTX control protein – biochemical, small-molecule microarray, Alexa647 label, 635/667 nm fluorescence, artefact control for SMM control protein annotation, profiling panel (AID 1117); details: alpha-BTX-A647 binding fluorescence, higher = more signal
Sequence of Alpha-bungarotoxin (Bungarus multicinctus) (P60615 whole entry, looked up): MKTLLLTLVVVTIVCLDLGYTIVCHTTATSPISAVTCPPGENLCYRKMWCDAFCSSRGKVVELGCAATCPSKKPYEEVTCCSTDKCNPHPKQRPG

## CC(=O)NCCCC[C@@H]1NC(=O)[C@H]2C[C@@H](C(=O)NCCCCCCNC(=O)CS)[C@@H](c3ccc(O)cc3)N2C1=O
[1]
  composite z-score: 0.629
[2]
  composite z-score: -0.0749
[3]
  composite z-score: 0.986
[4]
  z-score: -0.401 (inactive)
[5]
  composite z-score: 0.0258
[6]
  composite z-score: 0.0703
[7]
  composite z-score: -0.728
[8]
  composite z-score: -0.961
[9]
  composite z-score: -0.788
[10]
  composite z-score: -1.11
[11]
  composite z-score: 1.06
[12]
  z-score: -0.532
[13]
  composite z-score: -0.747
[14]
  composite z-score: 0.362
[15]
  composite z-score: -0.295
[16]
  composite z-score: -0.124
[17]
  composite z-score: 0.131
[18]
  composite z-score: 0.0933
[19]
  composite z-score: 0.284
[20]
  composite z-score: 1.33

## CC(C)C(=C=CC[C@@H](O)c1ccc(OCCO)cc1)C[C@@H](O)COCc1ccccc1
[1]
  composite z-score: 0.413
[2]
  composite z-score: -0.133
[3]
  composite z-score: -0.222
[4]
  z-score: -1.97 (inactive)
[5]
  composite z-score: 1.23
[6]
  composite z-score: 0.099
[7]
  composite z-score: -0.516
[8]
  composite z-score: 0.478
[9]
  composite z-score: -0.198
[10]
  composite z-score: 0.992
[11]
  composite z-score: 0.702
[12]
  z-score: -0.453
[13]
  composite z-score: 0.164
[14]
  composite z-score: -0.774
[15]
  composite z-score: -0.918
[16]
  composite z-score: 0.505
[17]
  composite z-score: -0.0553
[18]
  composite z-score: 0.526
[19]
  composite z-score: 1.51
[20]
  composite z-score: 0.119

## CC(C)NC(=O)[C@@H]1c2ccccc2C(=O)N(C2Cc3ccccc3C2)[C@H]1c1ccc(CO)cc1
[1]
  composite z-score: 0.959
[2]
  composite z-score: 0.172
[3]
  composite z-score: 0.749
[4]
  z-score: -0.535 (inactive)
[5]
  composite z-score: 0.16
[6]
  composite z-score: 0.726
[7]
  composite z-score: -0.477
[8]
  composite z-score: 0.0389
[9]
  composite z-score: -0.224
[10]
  composite z-score: 0.175
[11]
  composite z-score: 1.41
[12]
  z-score: -1.31
[13]
  composite z-score: 0.25
[14]
  composite z-score: 0.344
[15]
  composite z-score: -0.225
[16]
  composite z-score: 0.0142
[17]
  composite z-score: -0.366
[18]
  composite z-score: -0.449
[19]
  composite z-score: 0.724
[20]
  composite z-score: 0.399

## C=CC[C@]1(C(=O)NCc2ccccc2)N=C(c2ccc(OCCCO)cc2)O[C@H]1c1ccccc1N=[N+]=[N-]
[1]
  composite z-score: 1.33
[2]
  composite z-score: -0.0281
[3]
  composite z-score: 1.11
[4]
  z-score: -0.457 (inactive)
[5]
  composite z-score: 0.819
[6]
  composite z-score: 0.849
[7]
  composite z-score: 0.174
[8]
  composite z-score: 0.637
[9]
  composite z-score: -0.284
[10]
  composite z-score: 1.29
[11]
  composite z-score: 1.44
[12]
  z-score: -0.368
[13]
  composite z-score: 0.201
[14]
  composite z-score: 1.96
[15]
  composite z-score: 0.901
[16]
  composite z-score: 0.0108
[17]
  composite z-score: 0.0875
[18]
  composite z-score: -0.572
[19]
  composite z-score: 1.44
[20]
  composite z-score: 1.65

## CCOC(=O)C[C@H]1[C@H](OC(=O)c2ccc(C(=O)c3ccccc3)cc2)[C@@H](NC(=O)c2ccccc2)c2cc(OCCCO)ccc2N1C(=O)Cc1ccc(OC)cc1
[1]
  composite z-score: -0.0032
[2]
  composite z-score: 0.234
[3]
  composite z-score: 0.586
[4]
  z-score: 0.0989 (inactive)
[5]
  composite z-score: 0.131
[6]
  composite z-score: 0.0916
[7]
  composite z-score: 0.285
[8]
  composite z-score: 0.0514
[9]
  composite z-score: -0.0269
[10]
  composite z-score: 0.811
[11]
  composite z-score: 0.525
[12]
  z-score: -0.283
[13]
  composite z-score: 0.366
[14]
  composite z-score: 0.0941
[15]
  composite z-score: -0.222
[16]
  composite z-score: -0.107
[17]
  composite z-score: -0.195
[18]
  composite z-score: -0.205
[19]
  composite z-score: 0.738
[20]
  composite z-score: 0.178

## C=CCNC(=O)[C@@H]1[C@H]2C(=O)O[C@H](c3ccccc3)[C@H](c3ccccc3)N2[C@H](c2ccc(O)cc2)[C@@]12C(=O)N(C(=O)OCCOC)c1ccc(C#CCNC(N)=O)cc12
[1]
  composite z-score: 0.88
[2]
  composite z-score: 0.148
[3]
  composite z-score: 0.658
[4]
  z-score: -0.273 (inactive)
[5]
  composite z-score: 0.969
[6]
  composite z-score: 1.06
[7]
  composite z-score: 0.119
[8]
  composite z-score: 1.08
[9]
  composite z-score: 0.417
[10]
  composite z-score: 1.02
[11]
  composite z-score: 1.32
[12]
  z-score: -0.578
[13]
  composite z-score: 0.31
[14]
  composite z-score: 1.83
[15]
  composite z-score: 0.294
[16]
  composite z-score: 0.0017
[17]
  composite z-score: 1.68
[18]
  composite z-score: 0.681
[19]
  composite z-score: 1.45
[20]
  composite z-score: 0.83
